The values that follow come from the supplement of paper PMC12024424.

SMILES strings stand for the structures. Counter-ions that a name gives are not always drawn.

This assay relates to Staphylococcus aureus Sa2 (MRSA, cystic fibrosis isolate). As to the kind of experiment: growth reduction vs untreated control (viable cell count); higher = stronger antibacterial activity; extreme values may be limits of the assay. The following applies: 0.1 mM; 24 h. On the procedure: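 Single-dose screen of the MedChem Express Drug Repurposing Library (0.1 mM, 1% DMSO) against planktonic MRSA S. aureus Sa2 (CF isolate) in TSB in 96-well plates, 37 °C aerobic, 24 h. Assays were run in triplicate and repeated twice.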
Turning to `O=C(CNC(=O)c1ccc(C2=NOC(c3cc(Cl)cc(C(F)(F)F)c3)(C(F)(F)F)C2)c2ccccc12)NCC(F)(F)F` (stereo not drawn) [Afoxolaner], the growth reduction is 98%.
For `COc1cccc2c1cc([N+](=O)[O-])c1c(C(=O)O)cc3c(c12)OCO3` [Aristolochic acid A] the value was 100%; for `c1ccc2c(c1)Sc1ccccc1N2CC1CN2CCC1CC2` (stereo not drawn) [Mequitazine], 96%; for `Cc1cc2c(C(C)C)c(O)c(O)c(C=O)c2c(O)c1-c1c(C)cc2c(C(C)C)c(O)c(O)c(C=O)c2c1O` [Gossypol], 100%.
For `Cc1cc2c(C(C)C)c(O)c(O)c(C=O)c2c(O)c1-c1c(C)cc2c(C(C)C)c(O)c(O)c(C=O)c2c1O` [Gossypol (acetic acid)] the value was 100%.
As to `O=C(O)c1nn(Cc2ccc(Cl)cc2Cl)c2ccccc12` [Lonidamine], the growth reduction amounted to 90%.
As for `O=c1[nH]c2ccccc2n1C1CCN(CCCC(c2ccc(F)cc2)c2ccc(F)cc2)CC1` [Pimozide], the figure is 98%; as for `Fc1ccc(C(OCCN2CCN(CCCc3ccccc3)CC2)c2ccc(F)cc2)cc1` [Vanoxerine (dihydrochloride)], 99%.
For `CC[C@H](C)C1O[C@]2(C=C[C@@H]1C)C[C@@H]1C[C@@H](C/C=C(\C)[C@@H](O[C@H]3C[C@H](OC)[C@@H](O[C@H]4C[C@H](OC)[C@H](NC)[C@H](C)O4)[C@H](C)O3)[C@@H](C)/C=C/C=C3\CO[C@@H]4[C@H](O)C(C)=C[C@@H](C(=O)O1)[C@]34O)O2` (stereo partly drawn) [Emamectin (Benzoate)] the value was 100%; for `C[S+]([O-])CCCCN=C=S` (stereo not drawn) [Sulforaphane], 100%; for `O=c1c2ccccc2[se]n1-c1ccccc1` [Ebselen], 100%.
As for `CCNC1=Nc2ccc(Cl)cc2C(C)(c2ccccc2)O1` (stereo not drawn) [Etifoxine], the figure is 100%; as for `Cc1cc2c(C(C)C)c(O)c(O)c(C=O)c2c(O)c1-c1c(C)cc2c(C(C)C)c(O)c(O)c(C=O)c2c1O` [(R)-(-)-Gossypol acetic acid], 100%.
